In ChEMBL document CHEMBL4513146, “CO-ADD screening of Karazin Kharkiv National University (Ukraine) compounds”:
Potency and affinity values are given separately.

Key:
[1] = test system: Klebsiella pneumoniae; conditions: Concentration 32 ug.mL-1;; ASSAY_TEST Inhibition of Bacterial Growth; detection method Absorption (OD600); MEDIA CAMHB; plate type 384well; NBS; CORNING #3640; time 18 hr
[2] = test system: Candida albicans; conditions: Concentration 32 ug.mL-1; ASSAY_TEST Inhibition of Fungal Growth; detection method Absorption (OD530)
[3] = test system: Cryptococcus neoformans; conditions: Concentration 32 ug.mL-1; ASSAY_TEST Inhibition of Fungal Growth; detection method Resazurin; Absorption (OD600-OD570); plate type 384well; NBS; CORNING #3640

Structure (SMILES) | Inhibition [1] | Inhibition [2] | Inhibition [3]
O=C(Cn1nc2c(N3CCOCC3)nccn2c1=O)NCc1ccc(C(F)(F)F)cc1 | 3.05% | 1.76% | -5.37%
CCc1ccc(NC(=O)Cn2nc3n(Cc4ccco4)c(=O)c4sccc4n3c2=O)cc1 | -2.12% | 5.72% | -17.39%
O=C(Cn1nc2ccc(-c3ccc(Cl)cc3)nn2c1=O)N1CCN(c2ccccc2)CC1 | -0.57% | -1.89% | -9.03%
O=C(Cn1nc2c(N3CCOCC3)nccn2c1=O)NCc1cccs1 | 15.07% | 2.44% | -8.25%
O=C(Cn1nc2ccc(Sc3cccc(F)c3)nn2c1=O)Nc1ccc2c(c1)OCCO2 | 12.38% | -0.05% | -8.22%
Cc1ccc(Sc2nccn3c(=O)n(CC(=O)Nc4ccccc4Br)nc23)c(C)c1 | 1.33% | 1.01% | -20.06%
O=C(Cn1nc2c(N3CCOCC3)nc3ccccc3n2c1=O)NCc1ccccc1Cl | -0.61% | 6.61% | -3.24%
Cc1cccc(CN(c2ccc(F)cc2)S(=O)(=O)c2ccc3nnc(C)n3c2)c1 | 6.15% | 1.93% | -4.65%
COc1ccc(CCNC(=O)Cn2nc3c(N4CCOCC4)nccn3c2=O)cc1OC | 17.72% | 2.21% | -10.16%
COc1ccc2[nH]cc(C(=O)CSc3nnc4c(=O)n(-c5cccc(Cl)c5C)ccn34)c2c1 | 5.78% | 2.95% | -9.58%
CCCCOc1ccc(-c2cc3c4nnc(SCC(=O)Nc5ccc(C)c(F)c5)n4ccn3n2)cc1 | 6.88% | 11.03% | -15.89%
CCc1nnc2ccc(S(=O)(=O)N(Cc3ccc(OC)cc3)c3ccc(F)cc3)cn12 | 10.6% | 0.7% | -9.28%
Cc1ccccc1Oc1nccn2c(=O)n(CC(=O)Nc3ccccc3C(F)(F)F)nc12 | 15.23% | -0.33% | -11.87%
CCCn1c(=O)c2sccc2n2c(=O)n(CC(=O)c3ccccc3)nc12 | 3.65% | 4.43% | -9.13%
Cc1nnc2ccc(S(=O)(=O)N(Cc3ccccc3Cl)c3ccc(F)cc3)cn12 | 0.63% | 5.22% | -2.96%
Cc1cccc(NC(=O)CSc2nnc3ccc(C(=O)Nc4cccc(F)c4)cn23)c1 | 11.26% | 1.08% | -17.48%
O=c1c2nn(Cc3ccc(F)cc3)c(=O)n2ccn1-c1ccccc1 | 9.86% | 2.87% | -6.47%
COc1ccccc1N1CCN(C(=O)Cn2nc3ccc(-c4ccc(Cl)cc4)nn3c2=O)CC1 | 12.66% | -1.54% | -12.15%
Cc1c(Cl)cccc1-n1ccn2c(=O)n(Cc3ccccc3Cl)nc2c1=O | -1.96% | -2.16% | -12.25%
CCOc1ccc(NC(=O)Cn2nc3c(Oc4cccc(OC)c4)nccn3c2=O)cc1 | 14.7% | 3.56% | -8.08%
COCCCNC(=O)CSc1nnc2c(=O)n(Cc3ccc(F)cc3)ccn12 | 13.69% | 2.6% | -25.66%

Structure (SMILES) | Inhibition [1] | Inhibition [2] | Inhibition [3]
Cc1ccc(Cn2c(=O)c3ccccc3n3c(=O)n(CC(=O)Nc4ccc5c(c4)OCCO5)nc23)cc1 | 10.7% | 0.1% | -21.97%
COc1ccccc1-n1ccn2c(SCc3ccccc3Cl)nnc2c1=O | 10.5% | 2.3% | -11.71%
CC(C)c1nnc2c(SCC(=O)Nc3ccc(Br)cc3)nc3ccccc3n12 | 6.82% | 0.48% | 0.69%
CCc1nnc2c(S(=O)(=O)N(Cc3cc(F)cc(F)c3)c3ccccc3)cccn12 | 9.94% | 6.55% | -7.12%
COc1cc(OC)c(NC(=O)Cn2nc3ccc(Sc4ccc(C)cc4)nn3c2=O)cc1Cl | -1.47% | 29.33% | -7.45%
Cc1ccc(Sc2ccc3nn(CC(=O)Nc4ccc(F)c(Cl)c4)c(=O)n3n2)cc1 | 6.66% | 6.36% | -7.28%
Cc1cc(C)cc(N(Cc2cccc(Cl)c2)S(=O)(=O)c2cccn3cnnc23)c1 | 9.53% | 1.12% | -7.68%
COc1ccc(NC(=O)Cn2c(=O)c3nnc(C(C)C)n3c3ccccc32)cc1Cl | 7.18% | 3.46% | -13.11%
COC(=O)c1ccc(CN(c2cccc(F)c2)S(=O)(=O)c2ccc3nncn3c2)o1 | 8.3% | 2.51% | -7.35%
COc1ccc(NC(=O)Cn2nc3c(N4CCCC4)nccn3c2=O)cc1 | 6.93% | 1.38% | -6.3%
CCc1nnc2c(S(=O)(=O)N(Cc3cccc(OC)c3)c3ccccc3)cccn12 | 11.28% | 4.76% | -9.71%
COc1ccc(N2CCN(C(=O)Cn3nc4ccc(S(=O)(=O)C(C)(C)C)nn4c3=O)CC2)cc1 | 18.13% | -0.23% | -28.46%
Cc1cc(C)cc(NC(=O)Cn2nc3c4cc(-c5ccc(Cl)cc5)nn4ccn3c2=O)c1 | 7.37% | 6.87% | -7.11%
COc1cccc(CN(c2ccc(F)c(F)c2)S(=O)(=O)c2ccc3nncn3c2)c1 | 0.45% | 4.56% | -8.9%
COc1ccc(NC(=O)Cn2nc3ccc(-c4ccccc4)nn3c2=O)cc1Cl | -6.25% | 19.43% | -3.35%
COc1ccccc1CNC(=O)Cn1nc2c(N3CCSCC3)nccn2c1=O | 3.04% | 3.29% | -6.25%
Cc1ccc(-c2ccc3nn(CC(=O)NC4CCCCC4)c(=O)n3n2)cc1C | 13.52% | 3.29% | -9.98%
O=C(CSc1nnc2c(=O)n(-c3ccccc3)ccn12)Nc1ccc(Cl)cc1 | 8.54% | 0.98% | -17.38%
CCc1nnc2c(SCC(=O)Nc3cc(Cl)ccc3C)nc3ccccc3n12 | 15.39% | 3.09% | -9.04%
COc1cccc(-n2ccn3c(SCC#N)nnc3c2=O)c1 | 2.74% | 3.51% | -7.4%
Cc1ccc(NC(=O)Cn2nc3ccc(SC(C)(C)C)nn3c2=O)c(C)c1 | 14.3% | 1.14% | -21.84%

Structure (SMILES) | Inhibition [1] | Inhibition [2] | Inhibition [3]
Cc1ccccc1Oc1nccn2c(=O)n(CC(=O)Nc3ccc(C(C)C)cc3)nc12 | 6.08% | 37.73% | -9.72%
CCc1cccc(NC(=O)Cn2nc3ccc(SC(C)(C)C)nn3c2=O)c1 | 16.66% | 3.39% | -23.79%
Cc1cccc(NC(=O)Cn2nc3ccc(-c4ccc(C)c(C)c4)nn3c2=O)c1 | -0.51% | -1.03% | -12.34%
Cc1cc2nn(CC(=O)NCc3ccccc3)c(=O)n2c(-c2ccc(C(F)(F)F)cc2)n1 | -2.81% | 22.82% | -6.62%
Cc1ccc(Sc2nccn3c(=O)n(CC(=O)N4CCN(c5ccccc5)CC4)nc23)c(C)c1 | 2.5% | 3.52% | -7.85%
CCc1nnc2c(SCC(=O)Nc3ccccc3Br)nc3ccccc3n12 | 11.72% | 2.39% | -22.99%
COc1ccc(-c2nc(CSc3nc4ccccc4n4c(C(C)C)nnc34)c(C)o2)cc1 | 4.67% | 2.32% | -16.11%
CCCCOc1ccc(-c2cc3c4nnc(SCC(=O)Nc5cc(C)ccc5OC)n4ccn3n2)cc1 | -4.93% | 45.46% | -16.58%
CCCc1nnc2c(=O)n(CC(=O)Nc3cccc(Br)c3)c3ccccc3n12 | 0.59% | 0.12% | -38.92%
Cc1cc(C)cc(NC(=O)Cn2nc3n(C)c(=O)c4c(c(-c5ccccc5)cn4C)n3c2=O)c1 | 6.43% | 0.06% | -5.54%
COC(=O)c1cccc(NC(=O)Cn2nc3c(Oc4ccccc4)nccn3c2=O)c1 | 3.42% | 3.07% | -9.43%
Cc1ccc(NC(=O)Cn2nc3c(SCc4ccc(Cl)cc4)nccn3c2=O)cc1F | 7.4% | 3.39% | -12.99%
Cc1cc(C)cc(N(Cc2ccccc2)S(=O)(=O)c2cccn3c(C)nnc23)c1 | -0.64% | 2% | -6.56%
CCc1ccc(NC(=O)Cn2nc3cc(C)nc(Nc4ccc(F)c(C)c4)n3c2=O)cc1 | 8.35% | 8.83% | -9.39%
Cc1ccccc1Oc1nccn2c(=O)n(CC(=O)Nc3ccc(C#N)cc3)nc12 | 13.8% | -1.85% | -9.67%
Cc1ccc(Oc2nccn3c(=O)n(CC(=O)Nc4cc(F)ccc4F)nc23)cc1 | 10.7% | 4.41% | -11.42%
O=C(CSc1nnc2c(=O)n(-c3ccc(F)cc3)ccn12)c1ccccc1Cl | 14.55% | 8.47% | -13.46%
COc1ccc(NC(=O)Cn2nc3c(Oc4cccc(F)c4)nccn3c2=O)cc1 | -11.98% | 4.65% | -6.95%
Cc1ccc(-c2cc3c4nnc(CCC(=O)N5CCN(c6ccccn6)CC5)n4ccn3n2)cc1C | 7.34% | 0.49% | -12.2%
